Shown are actives, neighbours in structure and some others; about 22% of the full set was active somewhere.
Pf growth 48h: P. falciparum growth inhibition at 48 hours (one generation); P. falciparum luciferase growth in erythrocytes, 48 h; 5.9% of 310,000 active; Potency, µM (highest dose often 28.7 µM), most hits filed as inhibitors; AID 504832
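Growth was read as firefly luciferase luminescence after a 48 h, 37 C, 5% CO2 exposure of compounds to reporter-bearing P. falciparum cultures (0.1% parasitemia, 2% hematocrit final) in Albumax-supplemented RPMI 1640.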
Cycloheximide cs: counter-screen for Shiga toxin inhibitors: cycloheximide protein synthesis inhibition | cell reporter, cycloheximide protein synthesis inhibition counterscreen | max response, % | 12% of 300,000 active; in the data active = max response mostly above about 13%, no sharp cut-off; inactive = mostly below about 14%; note: read at 38.3 µM for the half of the compounds with a filed dose
LmPK inhibitor: blocks Leishmania mexicana pyruvate kinase activity | Q27686 | purified LmPK, Kinase-Glo ATP luminescence, 1 h | Potency, µM (highest dose often 57.5 µM), most hits filed as inhibitors | 0.37% of 290,000 active | AID 1721
Target sequence (Q27686 whole entry, looked up): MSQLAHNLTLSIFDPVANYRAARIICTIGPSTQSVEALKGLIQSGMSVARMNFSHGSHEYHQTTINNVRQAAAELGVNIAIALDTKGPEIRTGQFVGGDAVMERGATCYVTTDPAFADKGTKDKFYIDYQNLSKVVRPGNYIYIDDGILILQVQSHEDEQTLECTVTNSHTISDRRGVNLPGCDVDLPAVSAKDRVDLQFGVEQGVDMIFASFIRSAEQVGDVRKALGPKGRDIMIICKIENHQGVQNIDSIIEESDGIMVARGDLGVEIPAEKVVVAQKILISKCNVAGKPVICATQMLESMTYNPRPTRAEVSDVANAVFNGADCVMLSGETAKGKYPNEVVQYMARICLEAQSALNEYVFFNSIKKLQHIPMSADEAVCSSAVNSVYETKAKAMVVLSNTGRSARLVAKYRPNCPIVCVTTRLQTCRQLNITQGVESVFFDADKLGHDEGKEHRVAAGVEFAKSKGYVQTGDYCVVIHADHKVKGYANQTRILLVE
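In 50 mM imidazole pH 7.2 with 7 mM MgCl2, LmPK (0.1 nM) turned over PEP (0.5 mM) and ADP (0.1 mM) for 1 h at room temperature. Luciferase read-out of ATP.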
Pf growth 96h: P. falciparum growth inhibition at 96 hours; 6.9% of 320,000 active; P. falciparum luciferase reporter growth, 96 h; Potency, µM (titrated, usually from 28.7 µM), actives largely listed as inhibitors; AID 504834
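Delayed-death screen, second-generation endpoint: infected erythrocytes, 2% hematocrit, 0.05% parasitemia final; 96 hours at 37 C, 5% CO2; luciferase detection reagent; luminescence decrease equals reduced growth.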
Shiga inhibitor: Shiga toxin inhibition; Vero cells, Shiga toxin protein synthesis inhibition reporter; inhibition, % at 38.7 µM; 9.2% of 290,000 active; in the data active = inhibition mostly above about 28%, no sharp cut-off; inactive = mostly below about 43%
Numbers stand for hits; – = inactive; ? = inconclusive; · = no result given; + = active, no number. Unless noted, calls come from the whole dose curve; as a rule, active = well fitted inhibition curve with a large enough effect; inconclusive = small, poorly fitted or top-dose-only effect, or another doubt; inactive = no such curve, though single readings can be large or run the other way.

SMILES	Pf growth 48h	Cycloheximide cs	LmPK inhibitor	Pf growth 96h	Shiga inhibitor
COc1cc(C(=O)Nc2ccc3c(c2)N(C(=O)CN2CCN(C)CC2)c2ccccc2CC3)cc(OC)c1OC	13.1µM	–	–	?	–
Cc1c(C(=O)N2CCCCC2)sc(NC(=O)C2CC2)c1C#N	–	–	–	·	–
CCCn1c(=N)n(CC(=O)C(C)(C)C)c2ccccc21	?	–	–	?	–
O=[N+]([O-])c1ccc(-c2cn3c(n2)CCC3)cc1	–	57.0	–	–	104.2
O=C(c1cc(COc2cccc3cnccc23)on1)N1CCC(c2ccccc2Cl)C1 (stereo not given)	?	–	–	–	–
COc1cc(OC)cc(C(=O)NNC(=O)CCc2nc3ccccc3c(=O)[nH]2)c1	–	·	·	?	·
Cc1ccc(N=Nc2c(N)n(-c3ccccc3)[nH]c2=O)cc1	–	38	–	–	122
O=C1CCN(S(=O)(=O)c2ccccc2)CCN1CCOCc1ccccc1	–	–	–	9.3µM	–
O=c1[nH]c2ccc(S(=O)(=O)N3CCN(c4ccc(F)cc4)CC3)cc2o1	?	–	–	–	–
O=C(NCc1csc(-c2cccs2)n1)c1ccsc1	–	22.3	–	–	55.5
COCC(=O)N(Cc1cc2cc(C)ccc2[nH]c1=O)c1ccccc1	–	11.7	–	?	–
O=C(N/N=C/c1cccs1)c1ccc(NC(=O)c2ccccc2Cl)cc1	–	–	–	–	–
CC(/C=C/c1ccccc1F)=N\NC(=O)C(C)C	–	35.1	–	–	41.9
CCNC(=O)n1nccc1C(C)Oc1ccc(Cl)cc1 (stereo not given)	–	–	–	–	–
COc1ccc(C(O)C(CN2CCOCC2)c2ccccc2)cc1F (stereo not given)	6.6µM	–	–	?	–
COc1cc2[nH]c3c(N4CCN(c5ccc(Cl)cc5)CC4)ncnc3c2cc1OC	4.1µM	–	–	?	–
CCOc1ccc(-c2ncncc2-c2ccc(OC)c(OC)c2)c(O)c1	?	–	–	?	–
O=C(NC(=O)c1ccccc1)Nc1ccc(-c2cnco2)cc1	–	32.1	–	–	62.8
Cc1ccc(S(=O)(=O)Nc2c(O)c3ccccc3oc2=O)cc1	–	–	–	–	–
Cc1ccc(C(=O)NCCCN2CCOCC2)c(Cl)c1	–	17	–	?	·
CCCNC(=O)COc1coc(CN2CCN(c3ccccc3OC)CC2)cc1=O	–	–	–	?	–
COc1ccc(-c2csc(NC(=O)C3COc4ccccc4O3)n2)cc1OC (stereo not given)	–	–	–	?	–
CCCCCCNC(=O)CNC(=S)N(Cc1cccs1)C1CCCCC1	?	–	–	?	–
Cc1ccc(NS(=O)(=O)c2ccc(C(=O)N3CCCN(C)CC3)cc2)cc1	–	–	–	–	–
C/C=C(\C)C(=O)NCCN1C2=NC[C@@H](C)N2C[C@@H]1Cc1ccc(OC)cc1	–	–	–	–	–
SMILES	Pf growth 48h	Cycloheximide cs	LmPK inhibitor	Pf growth 96h	Shiga inhibitor
CSc1cccc(NC(=O)COc2ccccc2)c1	–	40.1	–	·	–
O=C(NC1CCCCC1)C(c1ccc(Cl)cc1)N(C(=O)c1cnccn1)c1ccc2c(c1)OCO2 (stereo not given)	10.4µM	–	–	–	–
COc1ccc(C(=O)Nc2cc(C(F)(F)F)ccc2Cl)cc1OC	–	–	–	–	–
CCCNCC(O)Cn1c2ccccc2n2c(=O)cc(C)c(C#N)c12 (stereo not given)	3.7µM	–	–	12µM	–
O=S(=O)(c1ccc(NC(=S)Nc2ccc3c(c2)OCO3)cc1)N1CCOCC1	–	36.7	–	–	63.6
CCc1cc(=O)n2c([nH]c3ccccc32)c1C#N	–	44	–	·	42
Cc1[nH]c(=O)[nH]c(=O)c1S(=O)(=O)Nc1cccc(C(F)(F)F)c1	–	–	–	?	–
O=C(O)C1CCN(c2nc(-c3ccccc3)nc3c2oc2ccccc23)CC1	?	–	–	12µM	–
CC(=O)Nc1ccc(SCC(=O)c2cc(C)n(-c3ccccc3)c2C)cc1	–	45	–	–	–
O=C(c1ccco1)N1CCN(CC(=O)N2CCCc3c2c(=O)oc2ccc(O)cc32)CC1	–	–	–	–	–
Cn1ncc(Br)c1C(=O)NC12CC3CC(CC(C3)C1)C2	–	–	–	–	–
O=C(O)C(=O)/C(=C\c1ccc([N+](=O)[O-])cc1)c1ccc2ccccc2n1	–	27	–	–	49
Cc1onc(-c2ccccc2Cl)c1C(=O)NC(=S)Nc1ccc(C(C)(C)C)cc1	?	–	–	6.6µM	–
O/N=C/c1ccc(OCc2ccccc2F)c(Cl)c1	–	52	–	–	53
CC(C)C(NC(=O)c1c(F)cccc1F)C(=O)NCCc1ccc(S(N)(=O)=O)cc1 (stereo not given)	–	–	–	–	–
CC(=O)Oc1ccccc1-c1nc(C)nc(N(C)C(C)=O)n1	–	12.1	–	·	37.8
O=C1NC2(CCCCCC2)C(=O)N1Cc1ccccc1Cl	–	–	–	–	–
Cc1nn(-c2cccc(Cl)c2)c(Cl)c1/C=N/NC(=O)c1cccnc1	–	17.0	–	–	–
COc1cccc(CNC(=O)c2nnn(CC(=O)Nc3ccc(Br)cc3)c2N)c1	–	–	–	–	–
COc1ccc(SC[C@H](Cc2ccccc2)N2CC[C@@H](C)CCC2=O)cc1	11.7µM	·	·	?	·
COc1ccc(N2C(=O)c3ccccc3NC2c2ccc(OC)c(CSc3ccccn3)c2)cc1 (stereo not given)	–	56.1	–	–	–
CN(C)C(=O)NC(NC(=S)Nc1ccccc1)C(Cl)(Cl)Cl (stereo not given)	?	–	–	–	–
Cc1cccc(N2CCN(C(=O)c3ccc(NC4=NC5CS(=O)(=O)CC5S4)cc3)CC2C)c1 (stereo not given)	?	–	–	–	–
COC(=O)c1ccc(-n2c(CCC(=O)O)ccc2-c2ccccc2)cc1	–	–	–	3.7µM	–
O=C(Nc1ccc(-c2nnc3n2CCCCC3)cc1)c1ccco1	–	–	–	–	–
SMILES	Pf growth 48h	Cycloheximide cs	LmPK inhibitor	Pf growth 96h	Shiga inhibitor
Cn1c(=O)c2c(ncn2CC(=O)OCC(=O)Nc2ccc(F)cc2F)n(C)c1=O	–	·	·	–	·
Cn1c(=N)n(CC(=O)C(C)(C)C)c2ccccc21	?	27	–	–	148
CCN1CCN(S(=O)(=O)c2ccc(Cl)c(C(=O)N(C)Cc3ccc(Cl)cc3Cl)c2)CC1	–	–	–	–	–
Nn1c(SCc2ccccc2)nnc1-c1ccco1	–	9.3	–	–	–
COc1ccc(NS(=O)(=O)c2c(C)cc(C)cc2C)cn1	–	–	–	–	–
COCCCN(C(=O)Nc1ccc(C)c(C)c1)C(C)c1ccccn1 (stereo not given)	·	–	–	13µM	–
CCCc1cc(=O)n2nc(N3CCC(C(=O)NCc4ccc(C)o4)CC3)sc2n1	–	–	–	–	–
COc1ccc(C2=NN(C(=O)CSc3nc4ccccc4s3)C(c3ccc(F)cc3)C2)cc1 (stereo not given)	?	–	–	?	–
COc1ccc(OC)c2[nH]c(=O)c(CCNS(=O)(=O)c3ccc(F)cc3)cc12	–	–	–	–	–
c1csc(-c2cc(N3CCCCC3)c3ccccc3n2)c1	?	–	–	?	–
Cc1ccc(Nc2nc(Nc3ccc(C)cc3)nc(SC3=NCCS3)n2)cc1	·	–	–	13.1µM	–
Cc1c(N/N=C(\C#N)C(=O)c2ccccc2)c(=O)n(-c2ccccc2)n1C	1.65µM	–	–	?	–
CCOc1cc(/C=N/NC(=O)c2ccc(=O)n(C)c2)ccc1O	–	–	–	3.3µM	–

High-throughput results: PubChem, National Center for Advancing Translational Sciences (NCATS)
